# Compound activity from PubChem.
# HP1b chromo inh: blocks HP1-beta chromodomain binding to methylated histone tails | P83916 | AlphaScreen HP1-beta / biotin-H3K9me3 peptide binding | Potency, µM (highest dose often 114 µM), for the others: at the highest dose activity change, negative = inhibition, hits mostly inhibitors | actives 0.56% (n = 390,000) | AID 540317; further: nearly all actives have a fitted effect of over 70% in size
#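 AlphaScreen: HP1-beta (50 nM) preformed 30 min with biotin-H3(1-18)K9me3 peptide (50 nM) in PBS pH 7.4, 0.01% Tween-20. Compound added for 30 min at RT, then streptavidin donor/nickel chelate acceptor beads (10 ug/mL) for 30 min.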
# JMJD2A Tudor: blocks the human JMJD2A Tudor domain. AlphaScreen JMJD2A-Tudor / H3K4me3 peptide binding. Potency, µM (titrated, usually from 114 µM), for the others: at the highest dose activity change, negative = inhibition, usual class: inhibitors. actives 4.4% (n = 390,000); further: on the % scale 0 is the no-effect control and ±100 the full control effect; nearly all actives have a fitted effect of over 50% in size
# L3MBTL1 block: inhibitors of human L3MBTL1. AID 485360. AlphaScreen L3MBTL1–H3K9me1 peptide binding. Potency, µM (titrated, usually from 57.1 µM), inactives show at the top dose activity, negative = inhibition, usual class: inhibitors. actives 0.66% (n = 230,000); further: on the % scale 0 is the no-effect control and ±100 the full control effect; nearly all actives have a fitted effect of over 60% in size
# Target sequence (Q9Y468 whole entry, looked up): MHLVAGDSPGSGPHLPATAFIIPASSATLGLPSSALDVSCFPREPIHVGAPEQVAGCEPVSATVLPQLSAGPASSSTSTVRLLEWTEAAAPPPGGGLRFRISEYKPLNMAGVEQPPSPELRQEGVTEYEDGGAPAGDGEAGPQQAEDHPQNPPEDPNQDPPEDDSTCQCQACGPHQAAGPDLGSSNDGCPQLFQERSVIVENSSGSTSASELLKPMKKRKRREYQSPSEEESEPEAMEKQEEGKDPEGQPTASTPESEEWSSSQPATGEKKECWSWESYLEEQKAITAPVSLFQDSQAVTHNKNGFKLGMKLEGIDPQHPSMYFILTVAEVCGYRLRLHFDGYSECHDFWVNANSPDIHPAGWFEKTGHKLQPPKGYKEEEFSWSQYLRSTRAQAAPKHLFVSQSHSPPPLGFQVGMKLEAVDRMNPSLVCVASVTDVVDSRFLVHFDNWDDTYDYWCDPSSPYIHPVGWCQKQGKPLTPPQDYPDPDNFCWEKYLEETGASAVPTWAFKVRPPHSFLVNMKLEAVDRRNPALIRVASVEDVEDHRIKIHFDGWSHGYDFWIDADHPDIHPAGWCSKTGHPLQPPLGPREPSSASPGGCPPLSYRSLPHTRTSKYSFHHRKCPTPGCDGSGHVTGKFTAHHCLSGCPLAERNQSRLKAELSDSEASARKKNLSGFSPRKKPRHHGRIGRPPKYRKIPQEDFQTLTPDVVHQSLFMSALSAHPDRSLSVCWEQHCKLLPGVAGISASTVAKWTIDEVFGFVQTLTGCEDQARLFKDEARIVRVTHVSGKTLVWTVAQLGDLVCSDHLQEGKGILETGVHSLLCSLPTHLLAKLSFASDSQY
#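 Read-out is AlphaScreen signal from streptavidin donor and nickel chelate acceptor beads (10 ug/mL final each) bridging L3MBTL1 (50 nM) and biotinylated K9-monomethylated H3(1-15) peptide (75 nM), after 30 min compound exposure at room temperature.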
# G9a block: inhibitors of human histone lysine methyltransferase G9a; Q96KQ7; G9a H3K9 monomethylation, AlphaScreen, 2 h; Potency, µM (top dose mostly 102 µM), for inactives: at the top dose activity, negative = inhibition, usual class: inhibitors; actives 8.8% (n = 350,000); further: on the % scale 0 is the no-effect control and ±100 the full control effect; nearly all actives have a fitted effect of over 75% in size
#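 Chemiluminescent proximity detection of H3K9 monomethylation, read after 10 min bead incubation in the dark. Reaction: 20 nM G9a, 500 nM biotin-H3K9 peptide, 20 uM SAM cofactor, 2 h, room temperature, following 15 min enzyme-compound preincubation.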
# BAZ2B block: BAZ2B (human) inhibition; Q9UIF8; AlphaScreen BAZ2B-H3K14Ac peptide displacement; Potency, µM (titrated, usually from 114 µM), inactives show at the highest dose activity change, negative = inhibition, hits mostly inhibitors; actives 4.4% (n = 360,000); further: on the % scale 0 is the no-effect control and ±100 the full control effect; nearly all actives have a fitted effect of over 60% in size
#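 AlphaScreen displacement: compounds (up to 110uM) incubated 30 min at room temperature with a preformed 50 nM BAZ2B/50 nM biotinylated H3K14Ac peptide complex in PBS pH 7.4 with Tween-20. Donor and acceptor beads at 10 ug/mL final added, 20 min light-protected before reading.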
# The depositor's hits bear a star; ? = inconclusive; / = not tested or not shown; [ ] = remark or other dose. An excerpt weighted towards active compounds, which were near 11% of everything screened. The call rests on the fitted dose curve; in most records, active means well fitted inhibition curve with a large enough effect; inconclusive means small, poorly fitted or top-dose-only effect; inactive means no such curve, though single readings can be large or run the other way. Potency means the concentration at half of the fitted maximal effect.
SMILES,HP1b chromo inh,JMJD2A Tudor,L3MBTL1 block,G9a block,BAZ2B block
COc1ccc([N+](=O)[O-])cc1NCc1ccccc1C,75%,32µM*,20%,?,-1%
Cc1ccc(Cl)cc1N1CCN(C(=O)c2cc(S(=O)(=O)N3CCCC3)c[nH]2)CC1,-1%,-31%,/,-22%[59 µM],-35%
CC(=O)c1ccc(-c2cccc(-c3nc4ccccn4c3NC3CCCCC3)c2)cc1,-14%,?,-16%,-13%[2.33 µM],40µM*
O=S(=O)(c1ccccc1)N1CCN(CC(O)COc2ccc3c(c2)CCC3)CC1 (centres undefined),2%,-24%,/,?,-22%
COc1ccc(C(=O)N/N=C/c2ccc(OC)c(COc3c(F)c(F)cc(F)c3F)c2)cc1,44%,-14%,/,?,?
COC(=O)c1ccc(C2/C(=C(/O)c3ccc4c(c3)CC(C)O4)C(=O)C(=O)N2CCN2CCOCC2)cc1 (centres undefined),46%,?,/,50µM*,-17%[57.1 µM]
Cc1cc(CC(=O)O)c2oc(-c3ccoc3)cc(=O)c2c1,-20%,89µM*,/,/,/
COc1ccc(Nc2oc(/C=C/c3cc(OC)c(OC)c(OC)c3)nc2C#N)cc1,17%,-1%,/,-8%[59 µM],-28%
COCCc1nn2c(=O)cc(COC(=O)c3ccc4c(c3)OCO4)nc2s1,14%,-24%,/,12%[59 µM],-28%
O=C(/C=C/c1cccc([N+](=O)[O-])c1)Nc1cc(C(=O)O)cc(C(=O)O)c1,?,18µM*,/,?,?
COc1ccc(CCNC(=O)C(=O)NCC(c2cccs2)S(=O)(=O)c2ccccc2)cc1 (centres undefined),8%,-30%,/,15%[59 µM],-22%
CCN(CCS(=O)(=O)c1ccc(Br)cc1)Cc1nc2ccccc2c(=O)[nH]1,40%,-9%,13%,/,/
CCCC(=O)Nc1nnc2n1CCS2,-2%[57 µM],79µM*,/,?,-11%
COc1cc(/C=C(/C#N)c2nc3ccccc3[nH]2)ccc1OCC(=O)Nc1ccccc1C(C)C,18%,-16%,-6%,27%[0.501 µM],50µM*
COc1ccc(N/N=C(/C)c2cnnc(-c3ccccc3)n2)cc1,-13%,79µM*,-3%,1.4µM*,-38%
CNc1nc(-c2c(C)[nH]c3ccc(OC)cc23)cs1,-3%,?,/,40µM*,50µM*
Cc1ccc(OCC(=O)Nc2ccc3nn(-c4ccc(C)cc4)nc3c2)cc1,11%,-1%,/,13%[59 µM],-13%
O=C(O)c1n[nH]c2ccccc12,-2%,28µM*,1%,?,-27%
COc1cnc(-c2ccccn2)nc1Oc1c(C)cccc1C,32%,-25%,?,?,22µM*
CCCCNc1ccc(S(N)(=O)=O)cc1[N+](=O)[O-],/,/,-1%,-5%[59 µM],-17%
CCOC(=O)CSc1nc2c(sc(=S)n2-c2ccccc2OC)c(=O)n1Cc1ccco1,-13%,-33%,-6%,45µM*,-37%
O=C(Nc1ccc(N2CCCCC2)cc1)c1ccc2c(c1)OCCO2,5%,?,/,3.5µM*,-10%
COc1ccc(N2CC(NC(=O)c3ccc(S(=O)(=O)N4CCOCC4)cc3)CC2=O)cc1OC (centres undefined),24%,2%,/,-4%[59 µM],-3%
CCOc1ccc(N(CC(=O)N2CCOCC2)S(=O)(=O)c2ccc(F)cc2)cc1,33%,-4%,/,10%,-10%
CCN(c1ccccc1)S(=O)(=O)c1c(C)nc2scc(C)n2c1=O,18%,-7%,/,-2%[59 µM],6%
SMILES,HP1b chromo inh,JMJD2A Tudor,L3MBTL1 block,G9a block,BAZ2B block
COc1cc(OC)c(NC(=O)N2CCc3cc(S(=O)(=O)N4CCC(C)CC4)ccc32)cc1Cl,5%,-17%,/,-1%[59 µM],2%
CC(C)n1nc(C(=O)Nc2cccc(S(=O)(=O)N3CCCCC3)c2)c2ccccc2c1=O,21%,-28%,4%,19%[2.33 µM],-1%
CCOc1ccc(/C(O)=C2/C(=O)C(=O)N(c3nc(C)c(C)s3)C2c2ccco2)cc1 (centres undefined),6%,?,-9%,45µM*,-37%
COC(=O)c1cc2c(cc1[N+](=O)[O-])OCO2,41%,-3%,/,-13%,-16%
CCOc1ccc(-c2c(C(=O)N/N=C/c3ccoc3)nnn2-c2nonc2N)cc1,32%,-11%,/,62%,-7%[57.1 µM]
O=C(COc1ccc(S(=O)(=O)N2CCc3ccccc32)cc1Cl)NCc1ccccn1,-1%,45µM*,23%[11.4 µM],14µM*,79µM*
CCOc1cc(/C=C2\C(=O)N(c3ccc(C(N)=O)cc3)N=C2C)ccc1OC(=O)c1cccs1,-21%,-28%,-17%,45µM*,50µM*
COc1ccc(OC)c2sc(N(Cc3cccnc3)C(C)=O)nc12,30%,-6%,/,3%[59 µM],-4%
O=C(O)CC12CC3CC(C1)CC(n1ncc(NCC4CCCO4)c(Cl)c1=O)(C3)C2 (centres undefined),28%,-17%,1%,56µM*,-13%
CCC1CC(C(=O)Nc2ccccc2)C(=O)O1 (centres undefined),-18%,-18%,/,/,/
COc1ccc(C(=O)/C=C/c2cc(OC)c(O)c(OC)c2)c(F)c1,-11%,-24%,-6%,8.9µM*,?
O=C(CSc1nnc(C2COc3ccccc3O2)o1)N1CCCC1 (centres undefined),?,-23%,/,8.9µM*,-7%
Cc1ccc2c(c1)c1c(n2CC(O)Cn2nc(C)c(Br)c2C)C(=O)CCC1 (centres undefined),10%,-3%,10%[11.4 µM],7%[59 µM],7%
COc1ncc2nc(-c3ccc(Cl)cc3)c(=O)n(CCC#N)c2n1,/,/,/,11%[0.501 µM],/
COc1ccc(OC)c(NC(=O)CSc2cn(CC(=O)N3CCOCC3)c3ccccc23)c1,27%,-5%,/,5%[59 µM],-17%
O=C(CSc1ccccc1F)OCC(=O)N1CCN(C(=O)c2ccco2)CC1,-13%,-15%,-6%,?,0%
O=C(Nc1ccc(C(F)(F)F)cc1)C1CCN(S(=O)(=O)c2ccc(N3CCCC3=O)cc2)CC1,17%[57 µM],-13%,/,20%,-2%[57.1 µM]
C=CCN1C(=O)/C(=C2/Sc3ccccc3N2CCCS(=O)(=O)O)SC1=S,?,6%[11.4 µM],?,40µM*,?
Cc1ccc(C)c(CN2C(=O)c3ccccc3S(=O)(=O)c3ccc(C(=O)N4CCN(c5ccccc5F)CC4)cc32)c1,31%,-18%,/,-5%[59 µM],-14%
CN(CC1COc2ccccc2O1)C(=O)c1ccc(Cl)c(S(=O)(=O)N2CCCCCC2)c1 (centres undefined),16%,-14%,-5%,8%[59 µM],0%
CC(C)c1ccc(Nc2nnc(SC3CCOC3=O)s2)cc1 (centres undefined),40%,3%,-8%,3%[59 µM],3%
Cc1ccc(-c2nn(-c3ccc(F)cc3F)c3c2cnc2c(F)cccc23)cc1,34%,-16%,/,13%[59 µM],-14%
c1cn(-c2cc(-c3ccc4c(c3)OCO4)ncn2)cn1,/,/,/,-24%[0.501 µM],/
COc1ccc(Cl)cc1C(=O)NCC(c1ccc(N(C)C)cc1)N1CCOCC1 (centres undefined),-14%,-21%,/,?,-21%
CCN(C(=O)Cn1c(=O)n(CCCS(=O)(=O)C2CCCCC2)c(=O)c2ccccc21)c1cccc(C)c1,32%,-3%,/,8%[59 µM],-3%
COc1n[nH]c(C(=O)Nc2nc3ccccc3s2)c1[N+](=O)[O-],30%,-28%,-27%,14µM*,56µM*
O=C(NCSc1ccnc(SCNC(=O)c2ccccc2)n1)c1ccccc1,29%,-30%,3%,4µM*,-9%
CCCSc1cc(NCCOC(=O)CCC)c([N+](=O)[O-])c2nonc12,-23%,-32%,-15%,?,-37%
